# Measured values from article PMC6792352, “Limited Chemical Structural Diversity Found to Modulate Thyroid Hormone Receptor in the Tox21 Chemical Library” (Environmental Health Perspectives, 2019).
# Where a name gives a salt, the structure may show the parent alone.
# Test system: thyroid hormone receptor (endogenous TRα and TRβ)
# Set-up: species or system GH3-TRE-Luc (rat pituitary); GH3-TRE-Luc luciferase reporter, antagonist mode against 1 nM T3, loss of signal, qHTS
# Conditions: read-out: Average AC50 (uM) GH3-TRE-Antag, antagonist mode, 1 nM T3, no GH3 cytotoxicity hit
row,SMILES,AC50 [µM]
1,C=C(C)C(=O)Nc1ccc(Cl)c(Cl)c1 [Chloranocryl],55.5
2,Cc1ccc(-n2nc(C(C)(C)C)cc2NC(=O)Nc2ccc(OCCN3CCOCC3)c3ccccc23)cc1 [Doramapimod],45.9
3,CCCCOCCOC(=O)c1ccccc1C(=O)OCCOCCCC [Bis(2-butoxyethyl) phthalate],67.1
4,O=C(O)c1cccc(-c2noc(-c3ccccc3F)n2)c1 [Ataluren],10.8
5,CC(O)(CS(=O)(=O)c1ccc(F)cc1)C(=O)Nc1ccc(C#N)c(C(F)(F)F)c1 (centres unmarked) [Bicalutamide],35.3
6,O=C(N[C@H]1N=C(c2ccccc2F)c2cccc3c2N(CC3)C1=O)c1cc2ccccc2[nH]1 [Pranazepide],12.1
7,CC(C)NC(=O)N1CC(=O)N(c2cc(Cl)cc(Cl)c2)C1=O [Iprodione],59.3
8,O=c1[nH]c2ccc([S+]([O-])CCN3CCC(Cc4ccc(F)cc4)CC3)cc2o1 (centres unmarked) [Besonprodil],75.9
9,"Cc1cc(C(C)(C)c2ccc(O)c(C)c2)ccc1O [3,3'-Dimethylbisphenol A]",33.1
10,"CC(=O)OC(c1ccccc1)C(Cl)(Cl)Cl (centres unmarked) [2,2,2-Trichloro-1-phenylethyl acetate]",55.4
11,N[C@H](C(=O)O)[C@H](O)c1ccc(O)c(O)c1 [Droxidopa],29.5
12,Oc1c(I)cc(I)c2cccnc12 [Iodoquinol],11.5
13,CCc1ccc(C(=O)C(C)CN2CCCCC2)cc1 (centres unmarked) [Eperisone hydrochloride],38.3
14,"O=C(O)COc1cc(Cl)c(Cl)cc1Cl [2,4,5-Trichlorophenoxyacetic acid]",70.6
